PubChem BioAssay AID1159580 (chemical genetic matrix, 2015)
Hit rate of the full screen: of about 5,500 compounds, about 2,000 (36%) were called active. Roughly 18% stayed inconclusive and do not appear here. Cut-off read from the data, not from the text of the source: active = normalized growth mostly below about 0.91 (no sharp cut-off); inconclusive = no clear call, values can overlap the other calls; inactive = mostly above about 0.92. Some of the results follow.

Assay: chemical genetic growth profiling, strain panel (AID 1159580);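 note: tested at 20 µM; growth read once vehicle control cultures reached saturation at 30 °C; 1 = growth at the plate median or of vehicle wells; lower values mean less growth of the strain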
Conditions: growth OD

Measured: normalized growth

COC(=O)CCCOc1ccc(Cl)cc1Cl
inactive: S. cerevisiae deletion strains, locus YJR043C, strain POL32, active compounds read low 0.979 | S. cerevisiae deletion strains, locus YJR075W, strain HOC1, active compounds read low 0.995 | S. cerevisiae deletion strains, locus YKL009W, strain mrt4, active compounds read low 1.01 | S. cerevisiae deletion strains, locus YKL068W, active compounds read low 0.98 | S. cerevisiae deletion strains, locus YKL085W, strain MDH1 (second series), active compounds read low 0.982 | S. cerevisiae deletion strains, locus YKL085W, strain MDH1, active compounds read low 0.982 | S. cerevisiae deletion strains, locus YKL160W, strain elf1, active compounds read low 0.964 | S. cerevisiae deletion strains, locus YKL190W, strain CNB1, active compounds read low 0.99 | S. cerevisiae deletion strains, locus YKR001C, strain vps1, active compounds read low 0.987 | S. cerevisiae deletion strains, locus YKR026C, strain gcn3, active compounds read low 0.946 | S. cerevisiae deletion strains, locus YKR091W, strain srl3, active compounds read low 0.96 | S. cerevisiae deletion strains, locus YLL001W, strain dnm1, active compounds read low 0.957 | S. cerevisiae deletion strains, locus YLL026W, active compounds read low 0.957 | S. cerevisiae deletion strains, locus YLL041C, strain sdh2, active compounds read low 0.957 | S. cerevisiae deletion strains, locus YLR027C, strain aat2, active compounds read low 0.952 | S. cerevisiae deletion strains, locus YLR039C, strain RIC1, active compounds read low 0.982 | S. cerevisiae deletion strains, locus YLR058C, strain SHM2, active compounds read low 1 | S. cerevisiae deletion strains, locus YLR102C, strain apc9, active compounds read low 0.997 | S. cerevisiae deletion strains, locus YLR221C, strain rsa3, active compounds read low 0.967 | S. cerevisiae deletion strains, locus YLR258W, strain gsy2, active compounds read low 0.951 | S. cerevisiae deletion strains, locus YLR262C, strain YPT6 (second series), active compounds read low 0.92 | S. cerevisiae deletion strains, locus YLR262C, strain YPT6, active compounds read low 0.925 | S. cerevisiae deletion strains, locus YLR268W, strain sec22, active compounds read low 1.01 | S. cerevisiae deletion strains, locus YLR320W, strain mms22, active compounds read low 0.924 | S. cerevisiae deletion strains, locus YLR330W, strain CHS5, active compounds read low 0.991 | S. cerevisiae deletion strains, locus YLR342W, strain FKS1 (second series), active compounds read low 1 | S. cerevisiae deletion strains, locus YLR342W, strain FKS1, active compounds read low 0.948 | S. cerevisiae deletion strains, locus YLR357W, strain rsc2, active compounds read low 0.97 | S. cerevisiae deletion strains, locus YLR370C, strain arc18, active compounds read low 0.963 | S. cerevisiae deletion strains, locus YLR371W, strain rom2, active compounds read low 0.999 | S. cerevisiae deletion strains, locus YLR384C, strain iki3, active compounds read low 0.957 | S. cerevisiae deletion strains, locus YLR418C, strain cdc73, active compounds read low 1.02 | S. cerevisiae deletion strains, locus YML016C, strain PPZ1, active compounds read low 0.988 | S. cerevisiae deletion strains, locus YML032C, strain rad52, active compounds read low 1.01 | S. cerevisiae deletion strains, locus YML120C, strain ndi1, active compounds read low 0.967 | S. cerevisiae deletion strains, locus YML124C, strain tub3, active compounds read low 0.995 | S. cerevisiae deletion strains, locus YMR058W, strain fet3, active compounds read low 0.966 | S. cerevisiae deletion strains, locus YMR078C, strain ctf18, active compounds read low 1 | S. cerevisiae deletion strains, locus YMR125W, strain sto1, active compounds read low 0.954 | S. cerevisiae deletion strains, locus YMR129W, active compounds read low 0.95 | S. cerevisiae deletion strains, locus YMR205C, strain PFK2, active compounds read low 0.948 | S. cerevisiae deletion strains, locus YMR223W, strain ubp8, active compounds read low 1.01 | S. cerevisiae deletion strains, locus YMR231W, strain pep5, active compounds read low 0.949 | S. cerevisiae deletion strains, locus YMR263W, strain SAP30, active compounds read low 0.999 | S. cerevisiae deletion strains, locus YMR307W, strain GAS1, active compounds read low 0.98 | S. cerevisiae deletion strains, locus YNL067W, strain RPL9B, active compounds read low 0.995 | S. cerevisiae deletion strains, locus YNL071W, strain lat1, active compounds read low 0.967 | S. cerevisiae deletion strains, locus YNL128W, strain TEP1, active compounds read low 1 | S. cerevisiae deletion strains, locus YNL153C, strain GIM3, active compounds read low 0.999 | S. cerevisiae deletion strains, locus YNL209W, strain ssb2, active compounds read low 0.962 | S. cerevisiae deletion strains, locus YNL233W, strain BNI4, active compounds read low 1 | S. cerevisiae deletion strains, locus YNL248C, strain rpa49, active compounds read low 0.964 | S. cerevisiae deletion strains, locus YNL250W, strain rad50, active compounds read low 0.978 | S. cerevisiae deletion strains, locus YNL271C, strain bni1, active compounds read low 0.976 | S. cerevisiae deletion strains, locus YNL298W, strain CLA4, active compounds read low 0.985 | S. cerevisiae deletion strains, locus YNL307C, strain MCK1, active compounds read low 0.968 | S. cerevisiae deletion strains, locus YNL322C, strain KRE1 (second series), active compounds read low 0.957 | S. cerevisiae deletion strains, locus YNL322C, strain KRE1, active compounds read low 0.994 | S. cerevisiae deletion strains, locus YNR049C, strain mso1, active compounds read low 0.95 | S. cerevisiae deletion strains, locus YNR052C, strain pop2, active compounds read low 1.01 | S. cerevisiae deletion strains, locus YOL006C, strain TOP1, active compounds read low 0.971 | S. cerevisiae deletion strains, locus YOL012C, strain htz1 1.55 | S. cerevisiae deletion strains, locus YOL147C, strain pex11, active compounds read low 0.99 | S. cerevisiae deletion strains, locus YOR001W, strain rrp6, active compounds read low 0.983 | S. cerevisiae deletion strains, locus YOR061W, strain CKA2, active compounds read low 0.989 | S. cerevisiae deletion strains, locus YOR069W, strain VPS5, active compounds read low 1 | S. cerevisiae deletion strains, locus YOR070C, strain gyp1, active compounds read low 0.956 | S. cerevisiae deletion strains, locus YOR080W, strain dia2, active compounds read low 0.946 | S. cerevisiae deletion strains, locus YOR083W, strain WHI5, active compounds read low 0.957 | S. cerevisiae deletion strains, locus YOR106W, strain vam3, active compounds read low 0.991 | S. cerevisiae deletion strains, locus YOR136W, strain idh2, active compounds read low 1 | S. cerevisiae deletion strains, locus YOR144C, strain elg1, active compounds read low 0.998 | S. cerevisiae deletion strains, locus YOR184W, strain ser1, active compounds read low 0.993 | S. cerevisiae deletion strains, locus YOR265W, strain rbl2, active compounds read low 0.956 | S. cerevisiae deletion strains, locus YOR270C, strain vph1, active compounds read low 0.963 | S. cerevisiae deletion strains, locus YOR290C, strain snf2, active compounds read low 0.974 | S. cerevisiae deletion strains, locus YOR316C, strain cot1, active compounds read low 1 | S. cerevisiae deletion strains, locus YPL051W, strain arl3, active compounds read low 0.972 | S. cerevisiae deletion strains, locus YPL055C, strain LGE1, active compounds read low 0.978 | S. cerevisiae deletion strains, locus YPL078C, strain atp4, active compounds read low 0.948 | S. cerevisiae deletion strains, locus YPL106C, strain sse1, active compounds read low 0.964 | S. cerevisiae deletion strains, locus YPL240C, strain hsp82, active compounds read low 0.948 | S. cerevisiae deletion strains, locus YPL241C, strain CIN2, active compounds read low 0.993 | S. cerevisiae deletion strains, locus YPR119W, strain clb2, active compounds read low 0.995 | S. cerevisiae deletion strains, locus YPR141C, strain kar3, active compounds read low 0.981 | S. cerevisiae deletion strains, locus YPR163C, strain tif3, active compounds read low 1 | S. cerevisiae deletion strains, locus YPR167C, strain met16, active compounds read low 0.999 | S. cerevisiae deletion strains, strain wtn01, active compounds read low 0.995 | S. cerevisiae strains, strain wild type, active compounds read low 0.975
